Experimental data from PubChem BioAssay (NCATS).
Values joined by “and” are separate entries in the source; they are usually repeats but may differ in a detail not shown here. Equal values may be shown once. Values without a mark were called inactive. Records with an inconclusive call do not appear. Active and inactive are the calls of the source. Unless noted, how the calls were made is not given here.

Test system: not listed separately
Experiment: qHTS assay for cell viability of the p53RE-bla HCT-116 cell line (AID 743292; active means well fitted cell-killing curve with a large enough effect; further: on the % scale 0 is the no-effect control and ±100 the full control effect; nearly all actives have a fitted effect of over 55% in size)
Conditions: p53RE-bla HCT-116 viability, ATP luminescence, 16 h; series mostly up to 95 µM; activity change, negative = cytotoxicity: at the top concentration
Outline: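 CellSensor p53RE-bla HCT-116 cells, 4,000/well, preincubated 5 h at 37 C, then exposed to compounds in DMSO for 16 h at 37 C. Viability read as CellTiter-Glo luminescence (intracellular ATP) after 30 min at room temperature.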

Structure (SMILES)	Potency	activity change, negative = cytotoxicity [%]
C/C(=N\NC(=O)Nc1cc(F)cc(F)c1)c1ncccc1C(=O)O	inactive	–
CCCC1COC(Cn2cncn2)(c2ccc(Cl)cc2Cl)O1 (stereo unspecified)	inactive	–
Cc1cnc(C2=NC(C)(C(C)C)C(=O)N2)c(C(=O)O)c1 (stereo unspecified)	–	0.625
O=S(=O)(c1ccc(O)cc1)c1ccc(O)cc1	–	-13.7
CCOP(=O)(O)C(N)=O	–	-11.2
COc1ccc(O)c(C(C)(C)C)c1	–	-1.26
CCOP(=S)(OCC)SCC(=O)NC(C)C	–	3.71
NS(=O)(=O)C(F)(F)C(F)(F)C(F)(F)C(F)(F)C(F)(F)C(F)(F)C(F)(F)C(F)(F)F	–	-21
Clc1ccc([C@]2(Cn3cncn3)C[C@@H](Br)CO2)c(Cl)c1	inactive	–
CCOP(=O)(SC(C)CC)SC(C)CC (stereo unspecified)	–	5.28
CNC(=O)Oc1cccc2c1OC(C)(C)C2O (stereo unspecified)	–	5.17
C/C(=N\C(N)=O)N(C)Cc1ccc(Cl)nc1	–	-8.94
O=S1OC[C@@H]2[C@H](CO1)[C@@]1(Cl)C(Cl)=C(Cl)[C@]2(Cl)C1(Cl)Cl (stereo partly specified)	inactive	–
FC(F)(F)c1ccc(OCCCOc2c(Cl)cc(OCC=C(Cl)Cl)cc2Cl)nc1	–	-24.1
C=CCC1=C(C)[C@@H](OC(=O)[C@@H]2[C@@H](C=C(C)C)C2(C)C)CC1=O	–	-5.3
Cc1ccccc1C(=O)Nc1cccc(OC(C)C)c1	–	2.81

Structure (SMILES)	Potency	activity change, negative = cytotoxicity [%]
CCOC1Oc2ccc(OS(C)(=O)=O)cc2C1(C)C (stereo unspecified)	–	-5.57
Nc1ccc([N+](=O)[O-])cc1Cl	–	-5.04
CCCCC(CC)C(=O)Cl (stereo unspecified)	–	4.86
CCNc1nc(NC(C)(C)C)nc(SC)n1	–	-14.7
CCOP(=O)(OCC)SCSCC	–	5.47
CCOP(=O)(OCC)SCSC(C)(C)C	–	-8.76
CNC(=O)Oc1ccc(N(C)C)c(C)c1	–	-0.791
COC(=O)c1ccccc1CS(=O)(=O)NC(=O)Nc1nc(OC)cc(OC)n1	–	7.09
Cc1cc(Cl)ccc1OCC(=O)O	inactive	–
CCOP(=S)(OCC)Oc1cnc2ccccc2n1	–	-9.47
CCOP(=S)(S)OCC	–	1.26
CCCCN(CC)C(=O)SCCC	–	-0.213
O=[N+]([O-])c1ccc(Oc2ccc(C(F)(F)F)cc2[N+](=O)[O-])cc1	–	-14.7
C/C=C(\C)C(=O)O[C@H]1C[C@@H](OC(C)=O)[C@@]2(C(=O)OC)CO[C@H]3[C@@H](O)[C@@](C)([C@]45O[C@@]4(C)[C@H]4C[C@@H]5O[C@@H]5OC=C[C@@]54O)[C@H]4[C@]1(CO[C@]4(O)C(=O)OC)[C@@H]32	–	-20.4
C=CC1(C)OC(=O)N(c2cc(Cl)cc(Cl)c2)C1=O (stereo unspecified)	–	7.58

Molecular target: Nuclear receptor subfamily 1 group I member 2 (Rattus norvegicus) (UniProt Q9R1A7)
Experiment: qHTS assay for small molecule activators of the rat pregnane X receptor (rPXR) signaling pathway (AID 651751); further: 0% is about no effect
Conditions: rPXR reporter cells, luciferase (One-Glo), 24 h

Chain of Nuclear receptor subfamily 1 group I member 2 (Rattus norvegicus) (Q9R1A7 whole entry, looked up): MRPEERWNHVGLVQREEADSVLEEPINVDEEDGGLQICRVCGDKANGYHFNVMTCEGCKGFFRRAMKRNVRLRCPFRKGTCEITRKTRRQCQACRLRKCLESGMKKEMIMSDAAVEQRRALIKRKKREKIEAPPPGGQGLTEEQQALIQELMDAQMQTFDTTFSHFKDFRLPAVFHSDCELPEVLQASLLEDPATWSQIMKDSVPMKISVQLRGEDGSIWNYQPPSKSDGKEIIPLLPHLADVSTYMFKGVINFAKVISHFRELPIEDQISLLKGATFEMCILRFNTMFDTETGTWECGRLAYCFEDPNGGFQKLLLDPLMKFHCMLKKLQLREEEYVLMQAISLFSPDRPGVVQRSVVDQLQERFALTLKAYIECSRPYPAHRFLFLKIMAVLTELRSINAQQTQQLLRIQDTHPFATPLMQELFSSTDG

Structure (SMILES)	max response
C/C(=N\NC(=O)Nc1cc(F)cc(F)c1)c1ncccc1C(=O)O	-0.995% and 1.1%
Cc1cnc(C2=NC(C)(C(C)C)C(=O)N2)c(C(=O)O)c1 (stereo unspecified)	5.11% and -5.71%
O=S(=O)(c1ccc(O)cc1)c1ccc(O)cc1	-2.78%
CCOP(=O)(O)C(N)=O	-2.01%
CCOc1nc(NC)nc(NC(=O)NS(=O)(=O)c2ccccc2C(=O)OC)n1	1.05%
COc1ccc(O)c(C(C)(C)C)c1	3.52%
NS(=O)(=O)C(F)(F)C(F)(F)C(F)(F)C(F)(F)C(F)(F)C(F)(F)C(F)(F)C(F)(F)F	-9.61%
CCOP(=O)(SC(C)CC)SC(C)CC (stereo unspecified)	4.1%
CNC(=O)Oc1cccc2c1OC(C)(C)C2O (stereo unspecified)	-0.827%
C/C(=N\C(N)=O)N(C)Cc1ccc(Cl)nc1	2.68%
FC(F)(F)c1ccc(OCCCOc2c(Cl)cc(OCC=C(Cl)Cl)cc2Cl)nc1	1.93%
CCOC1Oc2ccc(OS(C)(=O)=O)cc2C1(C)C (stereo unspecified)	11.5%
Nc1ccc([N+](=O)[O-])cc1Cl	2.06%
CCCCC(CC)C(=O)Cl (stereo unspecified)	-0.98%
CCNc1nc(NC(C)(C)C)nc(SC)n1	2.02%
CCOP(=O)(OCC)SCSCC	-5.9%
CCOP(=O)(OCC)SCSC(C)(C)C	1.41%
CNC(=O)Oc1ccc(N(C)C)c(C)c1	2.85%
COC(=O)c1ccccc1CS(=O)(=O)NC(=O)Nc1nc(OC)cc(OC)n1	-0.458%
Cc1cc(Cl)ccc1OCC(=O)O	-1.6% and -6.7%
CCOP(=S)(OCC)Oc1cnc2ccccc2n1	7.55%
CCOP(=S)(S)OCC	1.97%
CCCCN(CC)C(=O)SCCC	4.32%
O=[N+]([O-])c1ccc(Oc2ccc(C(F)(F)F)cc2[N+](=O)[O-])cc1	11.4%
C=CC1(C)OC(=O)N(c2cc(Cl)cc(Cl)c2)C1=O (stereo unspecified)	-0.0091%

Test system: not listed separately
Experiment: qHTS assay for small molecule activators of the human pregnane X receptor (PXR) signaling pathway (AID 720659); further: 0% is about no effect
Conditions: DPX-2 HepG2 CYP3A4-luciferase, 24 h; series mostly up to 92.3 µM; activation: at the top concentration

Structure (SMILES)	activation [%]	outcome
O=S(=O)(c1ccc(O)cc1)c1ccc(O)cc1	14	–
CCOP(=O)(O)C(N)=O	-6.04	–
CCOP(=O)(SC(C)CC)SC(C)CC (stereo unspecified)	0	–
CNC(=O)Oc1cccc2c1OC(C)(C)C2O (stereo unspecified)	4.34	–
C/C(=N\C(N)=O)N(C)Cc1ccc(Cl)nc1	-2.12	–
FC(F)(F)c1ccc(OCCCOc2c(Cl)cc(OCC=C(Cl)Cl)cc2Cl)nc1	11.7	–
Nc1ccc([N+](=O)[O-])cc1Cl	5.15	–
CCCCC(CC)C(=O)Cl (stereo unspecified)	29.6	–
CCOP(=O)(OCC)SCSC(C)(C)C	12.2	–
CNC(=O)Oc1ccc(N(C)C)c(C)c1	23.5	–
COC(=O)c1ccccc1CS(=O)(=O)NC(=O)Nc1nc(OC)cc(OC)n1	1.64	–
Cc1cc(Cl)ccc1OCC(=O)O	–	inactive
CCOP(=S)(S)OCC	1.64	–
CCCCN(CC)C(=O)SCCC	-2.29	–
O=[N+]([O-])c1ccc(Oc2ccc(C(F)(F)F)cc2[N+](=O)[O-])cc1	0	–
